Shown are actives, neighbours in structure and some others; about 4.1% of the full set was active somewhere.
hcDAF12 agonist: activates DAF-12 receptor from parasite H. contortus; HEK293 hcDAF-12 lit1-tk-luc reporter, luminescence; 0% DMSO, 100% Δ7-dafachronic acid; activation, % at 6.8 µM; 370,000 compounds, 1.4% hits; AID 652067;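 active means activation above the mean of all tested compounds plus 3 SD, cut at about 5.5% in these data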
DAX1 inh-1: DAX1 (NR0B1) inhibition, primary screen; HEK293T StAR-luciferase reporter, SF-1/DAX-1 repression relief; 370,000 compounds, 1.1% hits; inhibition, % at 6.8 µM;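 active means inhibition above the mean over all tested compounds plus 3 SD, cut at about 3.6% in these data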;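 further: higher inhibition means more luminescence from relief of DAX-1 repression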
ssDAF-12 act: S. stercoralis DAF-12 activation, primary screen; HEK293 ssDAF-12/GRIP1 lit1-tk-luc reporter, luminescence; % of 3 µM dafachronic acid response; activation, % at 6.8 µM; 370,000 compounds, 1% hits;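 active means activation above the mean over all tested compounds plus 3 SD, cut at about 0.9% in these data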
DAX1 inh-2: inhibitors of human orphan nuclear receptor DAX1 (NR0B1) | P51843 | HEK293 Gal4-DAX1 luciferase reporter, luminescence | inhibition, % at 6.75 µM | 340,000 compounds, 0.99% hits;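 active means inhibition above the mean over all tested compounds plus 3 SD, cut at about 4.2% in these data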;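 further: inhibition shows as a rise in luminescence from relieved DAX1 repression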
Target sequence (P51843 207-470 limits assumed): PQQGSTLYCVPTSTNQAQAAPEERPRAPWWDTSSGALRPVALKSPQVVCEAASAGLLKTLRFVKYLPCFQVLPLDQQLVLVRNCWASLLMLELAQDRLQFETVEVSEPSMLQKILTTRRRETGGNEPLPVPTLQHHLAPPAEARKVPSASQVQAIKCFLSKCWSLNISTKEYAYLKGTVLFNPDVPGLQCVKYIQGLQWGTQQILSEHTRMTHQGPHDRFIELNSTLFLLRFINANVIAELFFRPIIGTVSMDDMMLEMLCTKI
hgDAF12 agonist: activates the H. glycines DAF-12 receptor ligand-binding domain | 370,000 compounds, 1.8% hits | activation, % at 6.8 µM | HEK293 GAL4-hgDAF12 UAS-luciferase reporter, agonist luminescence; normalized to butyrate control;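 active means activation above a cutoff set at the mean of all screened compounds plus 3 SD, cut at about 10% in these data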
Each line names hits and unclear results; the compound was inactive in the other large screens.

COc1ccc(Cn2ccc3ccc(-c4ccc5ccn(C(=O)c6ccccc6OC)c5c4)cc32)cc1	none (no result: DAX1 inh-2)
COc1cc(CCN(C(=O)c2cc3ccccc3[nH]2)C(c2ccccn2)c2nc3ccccc3[nH]2)cc(OC)c1 (stereo not given)	ssDAF-12 act 1.1 (no result: DAX1 inh-2)
O=C(NCC(=O)N1CCN(C(=O)c2ccco2)CC1)c1ccccc1	ssDAF-12 act 1.0
Cc1cccc(CCNC(=O)Cn2ncc3c2-c2cc(C)ccc2OC3)c1	none (no result: DAX1 inh-2)
CCN1CCN(c2nnc(-c3ccccc3)c3ccccc23)CC1	none
O=C(NC(=S)NC1CCCCCC1)c1cncc(Br)c1	hgDAF12 agonist 11.1
N#Cc1ccc(OC[C@@H](O)CN2CCC(C(O)(c3ccccc3)c3ccccc3)CC2)cc1	none (no result: DAX1 inh-2)
O=C(O)c1ccc(N/N=C/c2cccc(C(F)(F)F)c2)cc1	DAX1 inh-1 4.4, DAX1 inh-2 4.7
O=C1CCC[C@H]2Cc3nc4ccccc4cc3C[C@]23CCCN13	none (no result: DAX1 inh-1, DAX1 inh-2)
CCOC(=O)[C@]12CCCC=C1N(Cc1ccc(OC)cc1)C(=O)[C@@H]2CC(=O)NCc1ccc(OC)c(OC)c1	none (no result: DAX1 inh-2)
COc1ccc(N2C(=O)/C(=C/c3ccc([N+](=O)[O-])cc3)C=C2c2ccccc2)cc1	ssDAF-12 act 1.2
CSc1nc(O)c(C(c2cccc([N+](=O)[O-])c2)c2c(O)nc(SC)[nH]c2=O)c(=O)[nH]1	hcDAF12 agonist 6.0
Cc1ccc(OCC(=O)N/N=C\c2ccc(O)cc2)c([N+](=O)[O-])c1	none
Cc1cccc2sc(NC(=O)c3cc(S(=O)(=O)N(C)C)ccc3N3CCCC3)nc12	none
O=C1C(=O)N(Cc2ccc(-c3ccc(Cl)nc3)cc2)c2ccc(OC(F)(F)F)cc21	none (no result: DAX1 inh-1, DAX1 inh-2)
FC(F)(F)Oc1ccc(Nc2nc3ccccc3o2)cc1	hcDAF12 agonist 5.7
O=C(c1cccs1)N1CCCc2ccccc21	none
CN1N=C2c3ccccc3CCCC2C1c1ccc(F)cc1 (stereo not given)	hcDAF12 agonist 5.6
c1cncc(-c2nnc(-c3cccs3)o2)c1	none
COc1cc(OC)c2c(O)c3c(=O)cc(C)oc3c(-c3c(OC)cc4cc5c(c(O)c4c3O)C(=O)CC(C)(O)O5)c2c1 (stereo not given)	none (no result: DAX1 inh-2)
Cn1c(-c2ccc(CN3CCCCC3)o2)nc2ccccc21	hcDAF12 agonist 5.8, ssDAF-12 act 1.2
COc1cc(-c2cc(NC=O)c3ncc(-c4ccc(C(C)=O)cc4)n3c2)ccc1O	hgDAF12 agonist 10.5 (no result: DAX1 inh-2)
O=C(Nc1ncccn1)c1cccc(Cl)c1	none (no result: DAX1 inh-2)
CCOC(=O)N1CCN(c2c(NCCN3CCCCC3CC)c(=O)c2=O)CC1 (stereo not given)	DAX1 inh-1 4.2
COCCNC(=O)c1nc2ccccc2s1	none
CC(=O)N1CCCN(C(=O)Cn2cnc3ccccc3c2=O)CC1	none (no result: DAX1 inh-2)
O=C(O)CCN1C(=O)/C(=C/c2cccc(OCc3ccc(F)cc3)c2)SC1=S	none (no result: DAX1 inh-1, DAX1 inh-2)
CCCCNCc1cc2ccccc2o1	DAX1 inh-2 4.5
Cc1ccccc1C1C(C#N)=C(N)N(N(C)C)C2=C1C(=O)CC(C)(C)C2 (stereo not given)	none
CC(Cc1cccs1)NC(=O)Nc1ccc([N+](=O)[O-])cc1 (stereo not given)	hgDAF12 agonist 13
CN1OC[C@@H]2CN(C(=O)c3ccc(C#N)cc3)[C@H](c3cccc(Br)c3)C[C@@H]21	none (no result: DAX1 inh-2)
CC(=O)c1ccc(N=C2C(=O)Nc3ccccc32)cc1	none
O=C1OCC2=C1C(c1ccc(F)cc1)c1cc3c(cc1N2)OCCO3 (stereo not given)	none
Clc1ccc(-c2nnc(N3CCCC3)nn2)cc1	DAX1 inh-2 8.8
O=Cc1ccc(OCc2cccc(C(F)(F)F)c2)cc1O	DAX1 inh-2 7.2
C#CCN1CC(N(C)CCOC(=O)c2ccc([N+](=O)[O-])cc2)CS1(=O)=O (stereo not given)	none (no result: DAX1 inh-2)
Cc1nc2ccc3nc(NC(=O)C4COc5ccccc5O4)sc3c2s1 (stereo not given)	none
CCN(CC)c1ccc(NC(=O)C2CCCC2)cc1	DAX1 inh-2 4.6
Cc1cc(NC(=O)CSc2nnc(-c3ccc4c(c3)OCCO4)o2)no1	DAX1 inh-1 3.9
CCCCN1C(=O)N2Cc3cc(OC)ccc3C2CS1(=O)=O (stereo not given)	hcDAF12 agonist 5.6, hgDAF12 agonist 11 (no result: DAX1 inh-2)
O=C1CC(c2ccccc2)Sc2ccccc2N1 (stereo not given)	none
CC(C)NC(=O)CCn1nnc(-c2cccs2)n1	none (no result: DAX1 inh-2)
C[C@H](c1ccccc1)N1C[C@@H](COCc2ccccc2)Oc2cccc(Oc3ccc(C(C)(C)C)cc3)c2S1(=O)=O	none (no result: DAX1 inh-2)
Clc1ccc(NCc2cccnc2)cc1	none
O=C(NC1=NCCS1)Nc1ccccc1	hgDAF12 agonist 11
O=C(O)c1ccccc1C(=O)c1ccc(Sc2ccc(Cl)cc2)c([N+](=O)[O-])c1	DAX1 inh-2 8.1
CC1CC2CCCC(O)=C2C(=O)O1 (stereo not given)	DAX1 inh-2 4.3
O=C(CSc1nnc(-c2ccccc2)n1Cc1ccco1)Nc1ccc(Oc2ccccc2)cc1	none (no result: DAX1 inh-2)
COCCNC(=O)c1cc2c(s1)-c1ccc(Cl)cc1SC2	DAX1 inh-2 5.0, hgDAF12 agonist 13
C#CCSc1nnc(-c2ccc(O)cc2)o1	hgDAF12 agonist 11
COc1ccc(/[N+]([O-])=C/c2ccco2)cc1	hgDAF12 agonist 10
O=C1NCCN1c1ccccc1	none
O=C(NCCOc1ccccc1)c1ccccc1Cl	hgDAF12 agonist 12
N/C(=N\OC(=O)Cc1ccc(-c2ccccc2)cc1)c1ccccn1	none
O=C(Nc1nccs1)c1ccc2sc([C@H]3C[C@H](O)[C@@H](CO)O3)nc2c1	none (no result: DAX1 inh-2)
Cc1cc2[nH]c(=O)c(=O)[nH]c2cc1S(=O)(=O)Nc1ccccc1F	DAX1 inh-2 4.6
CN(C)c1cccc(O)c1	none
CCCCNC(=O)C1CCCN1C(=O)NCc1ccccc1OC (stereo not given)	none (no result: DAX1 inh-2)
Cc1cccc(N(C(=O)CCC(=O)Nc2cc(C)on2)C(C(=O)NC2CCCC2)c2ccc(C)o2)c1 (stereo not given)	ssDAF-12 act 2.2
Cc1c(/C=N/NC(=O)c2ccc(Br)o2)cnn1C	hcDAF12 agonist 6.2 (no result: DAX1 inh-2)
COc1cc2c(cc1OC)C1CCc3cc4c(cc3C1N=C2)OCO4 (stereo not given)	hgDAF12 agonist 11
O=C(Nc1ccc(CN2CCOCC2)cc1)c1ccc(Cl)cc1Cl	none
C[C@@H]1CCCN1c1ccc2c(c1)O[C@H]1CCN(C1)S2(=O)=O	none (no result: DAX1 inh-2)
Cc1ccc(S(=O)(=O)N(C)CC(=O)NCC(=O)Nc2ccc(F)c(F)c2F)cc1	DAX1 inh-2 4.7
